{
  "source": "ChEMBL document CHEMBL1157539",
  "about": "“Thousands of chemical starting points for antimalarial lead identification” (Nature, 2010)",
  "format_in_all_cases": "functional",
  "key": {"[1]": {"system": "Plasmodium falciparum", "experiment": "GSK_TCMDC: Inhibition of Plasmodium falciparum 3D7 in whole red blood cells, using parasite LDH activity as an index of growth. Test compounds present at 2uM"}, "[2]": {"system": "Plasmodium falciparum", "experiment": "GSK_TCMDC: Inhibition of Plasmodium falciparum Dd2 in whole red blood cells, using parasite LDH activity as an index of growth. Test compounds present at 2uM"}, "[3]": {"system": "HepG2", "experiment": "GSK_TCMDC: Percent inhibition of human HepG2 cell line. Test compounds present at 10uM."}},
  "data": [
    {"smiles": "Cl.ON=C1CCc2cc(-c3nc(-c4ccc(OCCN5CCCCC5)cc4)[nH]c3-c3ccncc3)ccc21", "values": [
      {"measurement": "Inhibition", "setting": "[1]", "result": 99, "unit": "%"},
      {"measurement": "Inhibition", "setting": "[2]", "result": 54, "unit": "%"},
      {"measurement": "Inhibition", "setting": "[3]", "result": 73, "unit": "%"}
    ]},
    {"smiles": "CCOc1ccc(OCC(=O)Nc2nc(-c3ccc(OC)cc3)c(C)s2)cc1", "values": [
      {"measurement": "Inhibition", "setting": "[1]", "result": 99, "unit": "%"},
      {"measurement": "Inhibition", "setting": "[2]", "result": 98, "unit": "%"},
      {"measurement": "Inhibition", "setting": "[3]", "result": 0, "unit": "%"}
    ]},
    {"smiles": "CC(C)(C)c1ccc(CN2CCC(CNC(=O)c3cc(-c4ccccc4)nc4ccccc34)CC2)cc1", "values": [
      {"measurement": "Inhibition", "setting": "[1]", "result": 89, "unit": "%"},
      {"measurement": "Inhibition", "setting": "[2]", "result": 36, "unit": "%"},
      {"measurement": "Inhibition", "setting": "[3]", "result": 33, "unit": "%"}
    ]},
    {"smiles": "CN(C)CC1CCCN1Cc1ccccc1-c1cnn(C)c(=O)c1Oc1ccc(F)cc1.O=C(O)C(F)(F)F", "note": "(stereo not given)", "values": [
      {"measurement": "Inhibition", "setting": "[1]", "result": 91, "unit": "%"},
      {"measurement": "Inhibition", "setting": "[2]", "result": 19, "unit": "%"},
      {"measurement": "Inhibition", "setting": "[3]", "result": 29, "unit": "%"}
    ]},
    {"smiles": "O=C(Nc1ccccc1)N(Cc1cccc(-c2ccc(CNCCc3ccccc3)cc2)c1)C1CCN(Cc2ccccc2)CC1.O=C(O)C(F)(F)F", "values": [
      {"measurement": "Inhibition", "setting": "[1]", "result": 100, "unit": "%"},
      {"measurement": "Inhibition", "setting": "[2]", "result": 95, "unit": "%"},
      {"measurement": "Inhibition", "setting": "[3]", "result": 100, "unit": "%"}
    ]},
    {"smiles": "COc1cc2ncnc(Nc3ccc(Br)c(Cl)c3)c2cc1OC.Cl", "values": [
      {"measurement": "Inhibition", "setting": "[1]", "result": 100, "unit": "%"},
      {"measurement": "Inhibition", "setting": "[2]", "result": 15, "unit": "%"},
      {"measurement": "Inhibition", "setting": "[3]", "result": 22, "unit": "%"}
    ]},
    {"smiles": "CN(Cc1cccc(O)c1)C1CCN(c2cc(NC(=O)c3ccc(F)cc3)ccn2)CC1.O=C(O)C(F)(F)F", "values": [
      {"measurement": "Inhibition", "setting": "[1]", "result": 94, "unit": "%"},
      {"measurement": "Inhibition", "setting": "[2]", "result": 9, "unit": "%"},
      {"measurement": "Inhibition", "setting": "[3]", "result": 24, "unit": "%"}
    ]},
    {"smiles": "N#Cc1cncc(-c2nc3c(N4CCN(c5cnccn5)CC4)cccc3n2CCNCc2ccccc2)c1.O=C(O)C(F)(F)F", "values": [
      {"measurement": "Inhibition", "setting": "[1]", "result": 99, "unit": "%"},
      {"measurement": "Inhibition", "setting": "[2]", "result": 31, "unit": "%"},
      {"measurement": "Inhibition", "setting": "[3]", "result": 0, "unit": "%"}
    ]},
    {"smiles": "CCOCCCNc1ncc(-c2ccsc2)c(-c2nc(C)cs2)n1", "values": [
      {"measurement": "Inhibition", "setting": "[1]", "result": 89, "unit": "%"},
      {"measurement": "Inhibition", "setting": "[2]", "result": 83, "unit": "%"},
      {"measurement": "Inhibition", "setting": "[3]", "result": 0, "unit": "%"}
    ]},
    {"smiles": "Cc1ccc(NC(=O)NC2CCN(c3ccnc4ccccc34)C2)cc1.O=C(O)C(F)(F)F", "note": "(stereo not given)", "values": [
      {"measurement": "Inhibition", "setting": "[1]", "result": 99, "unit": "%"},
      {"measurement": "Inhibition", "setting": "[2]", "result": 48, "unit": "%"},
      {"measurement": "Inhibition", "setting": "[3]", "result": 7, "unit": "%"}
    ]}
  ]
}
